Not all results are given here.
aSyn 5UTR act – Activators via SNCA 5'UTR binding, MLPCN | hit rate 7.1% among 300,000 | activity score, % (tested at 7.5 µM), hits read low | alpha-synuclein 5'UTR reporter, activators screen; in the data active = activity score below about -60%
A number is an active result; . = inactive.

SMILES	aSyn 5UTR act
Nc1nccc(/C=C/c2c(F)cccc2Cl)n1	-103
O=c1oc2ccccc2cc1-c1nnc(NCc2ccco2)s1	-131
COc1cc(CNCCc2ccc(S(N)(=O)=O)cc2)ccc1OCc1ccc(Cl)cc1	-64
COc1ccc(C(=O)CCNc2ccc(F)cc2)cc1	-114.2
O=C(CNC(=O)c1ccccc1F)N/N=C/c1ccc2c(c1)OCO2	-98
COc1ccc(-c2csc(NC(=O)c3ccc(S(C)(=O)=O)cc3)n2)cc1	-68
Cc1ccc(C)c(NC(=S)Nc2ncccc2C)c1	-136
CCN1Cc2c(/C=C/c3ccccc3)nc3ccc(OC)cc3c2N(c2cccc(Cl)c2)C1	-66
COc1cc(C2CC(=O)Nc3n[nH]c(-c4ccccc4)c32)cc(OC)c1OC (stereo unspecified)	-120
O=C(Nc1nc2ccccc2s1)c1ccccc1[N+](=O)[O-]	-153
COc1ccc2nc(SCC(=O)c3ccco3)[nH]c2c1	-105
Cc1cc(C)c(C#N)c(SCc2cn3ccccc3n2)n1	-88
Nc1ccc2c(c1)sc1ccccc12	-148
NC(=S)Nc1cccc2cc3ccccc3cc12	-101
O=CC1=C(c2ccccc2)Oc2ccccc2O1	-62
Cc1csc(NC(=O)c2ccc(S(=O)(=O)N3CCCC3)cc2)n1	-62.3
COc1ccc(-c2noc(C3CCCN(C(=O)Nc4ccccc4)C3)n2)cc1 (stereo unspecified)	-102
CCOc1cc(/C=N/Nc2cccc(C(=O)O)c2)ccc1OC(=O)c1ccccc1	.
CCC(C)(C)c1ccc(Oc2ccc(N)cc2)cc1	.
O=C1C(Cl)=C(NCCCN2CCOCC2)C(=O)N1CCc1ccccc1	-126
COc1cc(NC(=O)c2ccc3c(c2)OCO3)c2ncccc2c1	-66
COc1cc(/C=N/Nc2nc(-c3ccc(S(=O)(=O)N(C)C)cc3)cs2)ccc1O	-78
Cc1ccc(S(=O)(=O)Nc2cccc(C(=O)NCc3cccnc3)c2)cc1F	-73
CC(C)CC(=O)Nc1ccc(-c2cn3cccnc3n2)cc1	-80
O=C(COC(=O)c1ccccc1Br)NCCC1=CCCCC1	-64
SMILES	aSyn 5UTR act
Cc1ccc(C(=O)NC2CCc3ccccc3C2=O)cc1 (stereo unspecified)	-168.9
Cc1ccc(C2/C(=C(/O)c3cnn(-c4ccccc4)c3C)C(=O)C(=O)N2CCN2CCOCC2)o1 (stereo unspecified)	-121
Cc1ccc(NC(=O)CNC(=O)c2ccco2)cc1	-120
O=C(/C=C/c1ccc(F)cc1)NC(=S)N1CCN(c2ccccn2)CC1	-85
Cc1cccc(C(=O)CC(=O)c2cc(Cl)ccc2O)c1	.
Cc1ccc(C(=O)O/N=C(\N)Cc2cccs2)c(Cl)c1	-73
Cc1cc(C)c(S(C)(=O)=O)c(S(=O)(=O)c2ccc(Cl)cc2)n1	-87
Cc1cc(C)c2nc(N3CCCC(C(=O)NC4CCCC4)C3)sc2c1 (stereo unspecified)	-90.3
COC(=O)c1ccc(NC(=O)Nc2ccc3c(c2)OCO3)cc1	-66
Fc1ccc(F)c(C2=NNC(=NCC3CCCO3)SC2)c1 (stereo unspecified)	-117.8
O=C(Nc1ccc(C(=O)N2CCOCC2)cc1)Nc1cccc(Cl)c1	-139.1
N#C/C(=C\c1cn(Cc2cccc(F)c2)c2ccccc12)C(=O)NCc1ccco1	.
Cc1ccc(NC2=C(Cl)C(=O)c3ccccc3C2=O)cc1	.
CCc1nc2oc3ccccc3c(=O)c2cc1C(=O)OC	-156
CC(=O)Nc1ccc(NC(=O)c2ccco2)cc1	-71
CSc1ccc(NC(=O)NCc2ccccc2)cc1	-152
Cc1ccccc1SCCNC(=O)c1ccccc1Br	-106.6
COc1cc2c(cc1NC(=O)c1cccnc1)oc1ccccc12	-154.8
Cc1ccc(CN2C(=O)/C(=C\c3ccc(C(=O)NCc4cccnc4)cc3)Oc3ccccc32)cc1	.
Cc1cc(NC(=O)CSc2nc(-c3ccco3)cc(C(F)(F)F)n2)no1	.
Cc1cccc(N2CCN(C(=O)CNC(=O)c3ccccc3)CC2)c1C	-81
O=C(N=C1c2ccccc2CN1c1ccc(F)cc1)c1ccc(Cl)nc1	-94
CCc1ccc(C(=O)Nc2nc3ccccc3[nH]2)cc1	.
Cc1ccn(C(=O)c2ccc(NC(=O)C3CCCCC3)cc2)n1	-70
O=C(CN1CCN(Cc2ccccc2Cl)CC1)N/N=C/C=C/c1ccco1	-77
SMILES	aSyn 5UTR act
O=C(Nc1nccs1)c1ccc(COc2ccc(F)cc2)o1	-97.1
Cc1cnc(NC(=O)c2ccncc2)s1	-65
O=C(O)c1ccc(Nc2nc(-c3cccnc3)cs2)cc1	-88
CC1CCC(NC(=O)C2CCN(c3c4c(nc5ncnn35)CCC4)CC2)CC1 (stereo unspecified)	-64.6
Cc1ccc(CC(=O)Nc2ncc([N+](=O)[O-])s2)cc1	-136
O=Cc1c(NCc2ccco2)nc2ccccn2c1=O	-89
c1ccc(-c2noc(C34CC5CC(CC(C5)C3)C4)n2)nc1	-209
CC(=O)c1cnc2nc(SCc3ccccc3)nn2c1C	-157
Cc1ccc(C(=O)Oc2ccc(-c3nccc(-c4ccccn4)n3)cc2)cc1	-144
Oc1c(C=Nc2ccc(Cl)cn2)sc2ccccc12	-180
CC(C)CCNCC(O)CON=C1c2ccccc2-c2ccccc21 (stereo unspecified)	.
S=C(Nc1cccnc1)Nc1cccc2cnccc12	.
O=C(Nc1ccc(N2CCN(C(=O)c3ccc(Cl)cc3)CC2)cc1)c1ccc([N+](=O)[O-])o1	.
CC(C)(C)c1nnc(NC(=O)Nc2ccc(Cl)cc2)s1	-114
CCCNC(=O)c1c(O)c2c([nH]c1=O)CCCC2	-77
CC(=O)Oc1ccc(/C=N/NC(=S)Nc2ccccc2)cc1	-149
Cc1ccc(C(=O)NCC(=O)NC23CC4CC(CC(C4)C2)C3)cc1	-76
O=C(NNc1nc2ccccc2s1)Nc1ccccc1	-254.7
CC(C)(C)CC(=O)Nc1ccc(-c2cn3cccnc3n2)cc1	-80
COc1ccc2c(c1OC)C(=O)N(c1nccs1)C2	-111
O=C(O)c1cccc(CSc2nnc(-c3ccc(Cl)cc3)o2)c1	.
COc1cccc(NC(=O)NC2CCCCCCC2)c1	-132
CCc1nc2oc3ccccc3c(=O)c2c(=O)n1-c1ccccc1	-314.6
COc1ccc2c(Cl)c(C(=O)NC3CCS(=O)(=O)C3)sc2c1 (stereo unspecified)	-79.9
CCCCN=C1NN=C(c2ccc(C)c(C)c2)CS1	-162
SMILES	aSyn 5UTR act
O=C(CCc1ccccc1)Nc1cc2c(cc1Cl)OCCO2	-135
Cc1ccc(/C=C2\SC(=S)N(CCCC(=O)Nc3ccccn3)C2=O)cc1	.
CCCCC(=O)N/N=C(C)/C=C/c1ccccc1F	-75.6
OCCN1CCN(CC/C=C2/c3ccccc3CSc3ccccc32)CC1	.
COc1ccccc1NC(=O)C(=O)N/N=C/c1cccs1	-147
c1cc2c(cc1C1CCCCC1)c1c3n2CCCNC3CCC1 (stereo unspecified)	.
O=C(O)c1ccc(Cn2nnc3sc4c(c3c2=O)CCCC4)cc1	-151
CC1CN/C(=C\C(=O)c2ccccc2)C(=O)N1 (stereo unspecified)	-110.2
Cc1nc(Nc2ccncc2)c2oc3ccccc3c2n1	-66
Cc1csc(NC(=O)c2ccc(S(C)(=O)=O)cc2)n1	-91
c1cc(-c2noc(CCC3CCCC3)n2)ccn1	-79
CC(C)COc1ccc(C(=O)Nc2ccccc2[N+](=O)[O-])cc1	-212
COc1cccc(C(=O)Nc2ccc(NC(=O)C3CC3)cn2)c1	-157.3
C/C(=N\NC(=O)c1c[nH]c2ccccc12)c1ccco1	-173.8
Cn1c(/C=C/c2cccc(Br)c2)nc2ccccc2c1=O	-178
O=C(NCc1cccnc1)Nc1ccc(Br)cc1	-79
CN(C)CCN(C(=O)c1cccs1)c1nc2cc3c(cc2s1)OCCO3	-106
Oc1ccc(/C=N/Nc2cccc3cccnc23)c(O)c1	-405

High-throughput results from PubChem.
